Laboratory results reported in PubChem BioAssay.
Activity calls are given as the source filed them.

Key:
[1] = binders of probe aFSTL3 on microarray, primary screen, stem cell growth factor project, biochemical, small-molecule microarray, fluorescence 635/667 (AID 1064); conditions: higher = more signal;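 further: measures binding of the biotinylated anti-FSTL3 antibody to printed compounds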
[2] = binders from COS7 lysate, DM2A8 probe, primary screen, torsin A project, cell lysate, small-molecule microarray, fluorescence 635/667 (AID 1065); conditions: higher = more signal, COS7 lysate expressing mutant human TOR1A
[3] = binders of probe aFGF2 on microarray, primary screen, stem cell growth factor project, biochemical, small-molecule microarray, fluorescence 635/667 (AID 1067); conditions: higher = more signal;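 further: measures binding of biotinylated aFGF2 protein to printed compounds on slides; z-score merges feature fluorescence and signal-to-noise across triplicate slides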
[4] = binders of probe aFGF10 on microarray, primary screen, stem cell growth factor project, biochemical, small-molecule microarray, fluorescence 635/667 (AID 1071); conditions: higher = more signal;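 further: score merges 667 nm spot intensity and signal to noise from triplicate slides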
[5] = target: Neurogenic locus notch homolog protein 2 (Homo sapiens) (UniProt Q04721); test: Notch2 binders on small-molecule microarrays, primary screen, biochemical, small-molecule microarray, 635 nm fluorescence, stem cell growth factors (AID 1073); conditions: Notch2 binding, higher = more signal
[6] = target: Pro-neuregulin-1, membrane-bound isoform (Homo sapiens) (UniProt Q02297); test: NRG1 binders on small-molecule microarrays, primary screen, psychiatric disease protein project, biochemical, small-molecule microarray, fluorescence 635/667 (AID 1075); conditions: NRG1 binding, 635 nm fluorescence, higher = more signal;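 further: score combines 667 nm spot fluorescence with signal to noise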
[7] = tested on: Neuregulin-1 EGF-like domain; test: binders of neuregulin-1 EGF-like domain, primary screen, biochemical, small-molecule microarray, 635 nm fluorescence (AID 1081); conditions: small-molecule microarray binding, higher = more signal;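 further: binding of the protein to compounds printed on small-molecule microarray slides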
[8] = FRG1 promoter luciferase signal modulators, primary screen, FRG1 inhibition for FSHD, cell-based, C2C12 myotubes, firefly/Renilla luciferase, luminescence (AID 1084); conditions: higher = more signal, called active from +8 up or from −8 down
[9] = binders of probe aFST on microarray, primary screen, stem cell growth factor project, biochemical, small-molecule microarray, fluorescence 635/667 (AID 1086); conditions: higher = more signal;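 further: score merges 667 nm fluorescence with signal-to-noise of each printed compound spot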
[10] = binders of probe aHhip on microarray, primary screen, stem cell growth factor project, biochemical, small-molecule microarray, fluorescence 635/667 (AID 1087); conditions: higher = more signal;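 further: score merges spot fluorescence at 667nm with spot signal to noise ratio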

Chain of Pro-neuregulin-1, membrane-bound isoform (Homo sapiens) (Q02297 whole entry, looked up, the tested form may be a part, canonical isoform): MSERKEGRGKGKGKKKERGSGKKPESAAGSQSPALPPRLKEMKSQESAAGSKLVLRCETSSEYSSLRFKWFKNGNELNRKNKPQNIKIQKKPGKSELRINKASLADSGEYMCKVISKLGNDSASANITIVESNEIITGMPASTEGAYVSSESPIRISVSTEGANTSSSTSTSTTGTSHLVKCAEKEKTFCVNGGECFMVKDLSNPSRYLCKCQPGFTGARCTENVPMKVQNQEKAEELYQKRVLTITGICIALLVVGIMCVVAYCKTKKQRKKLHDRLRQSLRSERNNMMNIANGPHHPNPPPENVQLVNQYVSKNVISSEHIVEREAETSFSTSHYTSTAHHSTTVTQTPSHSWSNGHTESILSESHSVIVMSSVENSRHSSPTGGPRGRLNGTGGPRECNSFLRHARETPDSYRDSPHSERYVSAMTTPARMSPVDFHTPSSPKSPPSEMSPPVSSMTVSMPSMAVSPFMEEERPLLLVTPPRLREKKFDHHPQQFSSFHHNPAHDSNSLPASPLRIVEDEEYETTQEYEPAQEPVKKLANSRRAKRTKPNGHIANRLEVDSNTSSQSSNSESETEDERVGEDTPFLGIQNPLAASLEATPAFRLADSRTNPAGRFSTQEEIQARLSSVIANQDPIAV
Chain of Neurogenic locus notch homolog protein 2 (Homo sapiens) (Q04721 whole entry, looked up, canonical isoform): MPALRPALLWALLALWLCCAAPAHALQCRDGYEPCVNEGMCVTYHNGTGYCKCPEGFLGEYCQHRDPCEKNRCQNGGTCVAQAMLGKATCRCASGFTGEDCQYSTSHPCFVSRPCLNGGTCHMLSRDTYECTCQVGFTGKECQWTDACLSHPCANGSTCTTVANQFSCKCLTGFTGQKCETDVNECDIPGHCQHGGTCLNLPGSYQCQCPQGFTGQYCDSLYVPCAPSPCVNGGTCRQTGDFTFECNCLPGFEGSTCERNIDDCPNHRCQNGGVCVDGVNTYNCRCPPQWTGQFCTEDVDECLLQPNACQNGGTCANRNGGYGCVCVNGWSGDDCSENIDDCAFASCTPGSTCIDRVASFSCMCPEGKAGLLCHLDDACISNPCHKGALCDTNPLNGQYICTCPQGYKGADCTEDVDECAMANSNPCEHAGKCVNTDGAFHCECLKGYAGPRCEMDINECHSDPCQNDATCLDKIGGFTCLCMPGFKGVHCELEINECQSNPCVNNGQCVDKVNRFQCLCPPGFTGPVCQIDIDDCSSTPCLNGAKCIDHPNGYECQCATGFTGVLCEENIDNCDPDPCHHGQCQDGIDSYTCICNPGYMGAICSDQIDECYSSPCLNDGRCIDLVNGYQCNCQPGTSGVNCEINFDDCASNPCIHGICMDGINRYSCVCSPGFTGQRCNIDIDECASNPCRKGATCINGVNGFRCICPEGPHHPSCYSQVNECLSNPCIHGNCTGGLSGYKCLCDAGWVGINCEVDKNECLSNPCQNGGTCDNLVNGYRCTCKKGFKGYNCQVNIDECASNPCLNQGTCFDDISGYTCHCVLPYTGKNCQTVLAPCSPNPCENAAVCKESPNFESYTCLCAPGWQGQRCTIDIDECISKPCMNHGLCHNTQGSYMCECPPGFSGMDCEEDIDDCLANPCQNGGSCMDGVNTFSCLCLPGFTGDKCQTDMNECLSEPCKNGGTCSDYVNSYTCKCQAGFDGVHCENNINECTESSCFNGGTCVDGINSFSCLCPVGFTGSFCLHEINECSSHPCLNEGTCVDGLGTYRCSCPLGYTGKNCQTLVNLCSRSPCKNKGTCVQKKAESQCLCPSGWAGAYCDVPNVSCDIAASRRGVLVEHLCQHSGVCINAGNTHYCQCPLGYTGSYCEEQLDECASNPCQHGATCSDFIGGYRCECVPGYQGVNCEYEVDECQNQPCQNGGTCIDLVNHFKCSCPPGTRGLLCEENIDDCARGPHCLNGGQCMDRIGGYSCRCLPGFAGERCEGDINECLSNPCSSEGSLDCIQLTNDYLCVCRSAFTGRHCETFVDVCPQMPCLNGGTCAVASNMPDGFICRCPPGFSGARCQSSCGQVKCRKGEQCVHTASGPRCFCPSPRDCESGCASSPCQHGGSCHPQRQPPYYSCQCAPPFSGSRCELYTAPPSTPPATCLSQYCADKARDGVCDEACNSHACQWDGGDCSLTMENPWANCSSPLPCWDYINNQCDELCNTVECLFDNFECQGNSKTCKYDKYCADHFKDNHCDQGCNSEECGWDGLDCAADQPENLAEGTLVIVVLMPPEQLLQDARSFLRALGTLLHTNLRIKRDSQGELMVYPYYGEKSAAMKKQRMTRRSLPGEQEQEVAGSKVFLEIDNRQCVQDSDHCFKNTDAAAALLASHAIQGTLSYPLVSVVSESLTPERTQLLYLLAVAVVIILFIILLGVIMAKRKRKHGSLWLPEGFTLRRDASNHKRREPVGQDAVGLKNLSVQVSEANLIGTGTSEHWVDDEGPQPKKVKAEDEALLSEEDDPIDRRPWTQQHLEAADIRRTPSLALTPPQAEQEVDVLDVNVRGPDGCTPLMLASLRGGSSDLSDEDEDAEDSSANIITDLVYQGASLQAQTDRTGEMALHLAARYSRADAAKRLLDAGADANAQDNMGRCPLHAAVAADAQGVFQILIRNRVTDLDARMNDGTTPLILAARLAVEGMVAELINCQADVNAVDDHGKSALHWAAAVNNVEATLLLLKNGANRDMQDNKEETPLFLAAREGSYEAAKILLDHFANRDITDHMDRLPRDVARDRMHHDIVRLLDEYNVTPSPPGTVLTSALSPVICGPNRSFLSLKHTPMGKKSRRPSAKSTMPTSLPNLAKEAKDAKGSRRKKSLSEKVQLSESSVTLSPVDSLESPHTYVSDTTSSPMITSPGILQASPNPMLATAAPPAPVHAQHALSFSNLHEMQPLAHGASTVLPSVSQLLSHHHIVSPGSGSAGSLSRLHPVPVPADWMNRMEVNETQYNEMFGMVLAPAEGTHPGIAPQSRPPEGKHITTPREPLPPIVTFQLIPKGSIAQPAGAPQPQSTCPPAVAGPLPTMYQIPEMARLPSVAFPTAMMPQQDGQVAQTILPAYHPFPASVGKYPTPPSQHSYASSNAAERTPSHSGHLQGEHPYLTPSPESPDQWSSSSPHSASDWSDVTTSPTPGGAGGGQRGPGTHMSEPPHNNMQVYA

| SMILES | composite z-score [1] | composite z-score [2] | composite z-score [3] | composite z-score [4] | composite z-score [5] | composite z-score [6] | composite z-score [7] | z-score [8] | composite z-score [9] | composite z-score [10] |
| --- | --- | --- | --- | --- | --- | --- | --- | --- | --- | --- |
| CCOC(=O)C[C@H]1[C@H](OC(=O)Cc2ccc3c(c2)OCO3)[C@@H](NC(=O)c2ccc3ccccc3n2)c2cc(OCCCO)ccc2N1C(=O)Cc1ccc(OC)cc1 | -0.238 | 0.38 | -0.0785 | 0.205 | 0.761 | 1.17 | 0.38 | -0.876 (inactive) | 0.447 | -0.0994 |
| COc1ccc([Si](C)(C)[C@H]2[C@H](CCO)O[C@@]3(C(=O)N(Cc4ccc(NC(=O)[C@H](C)O)cc4)c4ccccc43)[C@@H]2C)cc1 | -0.184 | 0.485 | -0.0508 | 0.663 | 1.19 | 1.54 | 1.19 | -4.06 (inactive) | 0.292 | 0.0401 |
| Cc1ccc(S[C@]2(C(=O)NC3CC3)CC(=O)N(C(C)C)[C@@H]2c2ccc(CO)cc2I)cc1 | -0.113 | 0.38 | -0.0234 | 0.0084 | -0.372 | 1.89 | 1.07 | -0.0443 (inactive) | 0.933 | -0.318 |
| C=CCC(OC(C)=O)[C@@H]1[C@@H](N(Cc2cccc3ccccc23)C(=O)c2ccc(-c3ccccc3)cc2)c2cc(OCCCO)ccc2N1C(=O)Cc1ccc2ccccc2c1 (stereo not given in full) | -0.141 | 0.14 | -0.0171 | -0.272 | 0.07 | 0.022 | -0.374 | -0.94 (inactive) | 0.481 | -0.134 |
| COc1ccc([Si](C)(C)[C@H]2[C@H](CC(=O)N3Cc4ccccc4C[C@H]3CO)O[C@@]3(C(=O)N(C)c4c(Br)cc(C)cc43)[C@@H]2C)cc1 | -0.0669 | 0.403 | -0.119 | 0.333 | 0.363 | 1.05 | 1.11 | -4.4 (inactive) | 0.334 | -0.132 |
| O=C1C[C@@](C(=O)O)(c2ccc([N+](=O)[O-])cc2)[C@@H](c2ccc(CO)cc2)N1C1CCCCC1 | -0.0207 | 0.748 | 0.137 | 0.687 | 1.46 | 1.63 | 1.21 | -0.118 (inactive) | 0.905 | -0.0645 |
| N#Cc1ccc(NN2C(C(O)C3CC=CCC3)C=CC3C(=O)N(c4ccccc4)C(=O)C32)cc1 (stereo not given) | 0.076 | -0.902 | -0.073 | 0.39 | 1.5 | 1.89 | 1.29 | 0.474 (inactive) | 1.28 | -0.0427 |
| Cc1ccc(S[C@]2(C(=O)NCc3ccccc3)CC(=O)N(Cc3ccccc3C(F)(F)F)[C@@H]2c2ccc(CO)cc2)cc1 | 0.563 | -0.355 | -0.105 | -0.659 | -1.44 | 0.642 | -1.08 | -1.92 (inactive) | -0.633 | -0.204 |
| CCCC[C@H]1C[C@@H]1[C@@H]1N(C(C)=O)[C@H](c2cccc(OC)c2)CC12CC2 | 0.116 | -0.303 | -0.0235 | 0.186 | 0.798 | -0.106 | -0.175 | 1.8 (inactive) | 0.657 | -0.0645 |
| C=C(CCCC)/C(=C/C[C@H](OC(=O)c1ccncc1)c1ccccc1OCCO)c1cc(C(=O)OC)ccc1OC | -0.17 | 0.963 | -0.0591 | 0.845 | 0.101 | -0.217 | 0.787 | 0.908 (inactive) | 0.416 | -0.0237 |
| O=C1C2C=CC(C(O)c3cccs3)N(Nc3ccc([N+](=O)[O-])cc3)C2C(=O)N1c1ccccc1 (stereo not given) | 0.102 | -0.0628 | 0.0543 | 0.362 | 1.19 | 1.67 | 1.23 | 1.05 (inactive) | 0.611 | 0.154 |
